From ChEMBL document CHEMBL1961873, “Compounds: GSK PKIS; Assays: Nanosyn kinase panel” (2012) come the findings set out here.

Structures are written as SMILES.

The target of assay [1] is T1, 3-phosphoinositide-dependent protein kinase 1 (Homo sapiens) (UniProt O15530).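 Further: values are mean inhibition of PDK1.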
T1 sequence (whole entry): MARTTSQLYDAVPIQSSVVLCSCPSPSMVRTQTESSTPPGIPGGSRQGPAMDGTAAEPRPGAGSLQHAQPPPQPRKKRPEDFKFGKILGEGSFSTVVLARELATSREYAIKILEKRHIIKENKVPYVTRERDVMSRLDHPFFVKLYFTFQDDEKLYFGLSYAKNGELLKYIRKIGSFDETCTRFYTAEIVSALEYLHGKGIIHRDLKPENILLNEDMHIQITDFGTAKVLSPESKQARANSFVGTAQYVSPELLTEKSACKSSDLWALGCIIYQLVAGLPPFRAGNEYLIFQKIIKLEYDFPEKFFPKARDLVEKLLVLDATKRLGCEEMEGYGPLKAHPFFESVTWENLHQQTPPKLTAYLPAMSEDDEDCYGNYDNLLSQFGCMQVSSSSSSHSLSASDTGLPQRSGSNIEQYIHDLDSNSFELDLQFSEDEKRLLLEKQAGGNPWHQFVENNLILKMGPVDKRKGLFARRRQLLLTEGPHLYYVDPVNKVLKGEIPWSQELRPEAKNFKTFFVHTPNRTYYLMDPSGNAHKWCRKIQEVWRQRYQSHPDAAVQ
The settings on record: at 0.1 µM.

For assay [2], the target named is cAMP-dependent protein kinase catalytic subunit alpha (Homo sapiens) (UniProt P17612). As to conditions: at 0.1 µM.
The target is the same in assay [3]. The settings on record: at 1 µM.
Assay [4] has as its target Protein kinase C alpha type (Homo sapiens) (UniProt P17252). As to conditions: at 0.1 µM.
Assay [5] has the same target. As to conditions: at 1 µM.
For assay [6], the target named is Protein kinase C beta type (Homo sapiens) (UniProt P05771). The settings on record: at 0.1 µM.
For assay [7] the target is unchanged. The settings on record: at 1 µM.
In assay [8] the target is Protein kinase C eta type (Homo sapiens) (UniProt P24723). The settings on record: at 0.1 µM.
For assay [9] the target is unchanged. As to conditions: at 1 µM.
Assay [10] has as its target Protein kinase C gamma type (Homo sapiens) (UniProt P05129). The settings on record: at 0.1 µM.
For assay [11] the target is unchanged. The settings on record: at 1 µM.
Assay [12] concerns the target T2, Protein kinase C iota type (Homo sapiens) (UniProt P41743).
T2 sequence (whole entry): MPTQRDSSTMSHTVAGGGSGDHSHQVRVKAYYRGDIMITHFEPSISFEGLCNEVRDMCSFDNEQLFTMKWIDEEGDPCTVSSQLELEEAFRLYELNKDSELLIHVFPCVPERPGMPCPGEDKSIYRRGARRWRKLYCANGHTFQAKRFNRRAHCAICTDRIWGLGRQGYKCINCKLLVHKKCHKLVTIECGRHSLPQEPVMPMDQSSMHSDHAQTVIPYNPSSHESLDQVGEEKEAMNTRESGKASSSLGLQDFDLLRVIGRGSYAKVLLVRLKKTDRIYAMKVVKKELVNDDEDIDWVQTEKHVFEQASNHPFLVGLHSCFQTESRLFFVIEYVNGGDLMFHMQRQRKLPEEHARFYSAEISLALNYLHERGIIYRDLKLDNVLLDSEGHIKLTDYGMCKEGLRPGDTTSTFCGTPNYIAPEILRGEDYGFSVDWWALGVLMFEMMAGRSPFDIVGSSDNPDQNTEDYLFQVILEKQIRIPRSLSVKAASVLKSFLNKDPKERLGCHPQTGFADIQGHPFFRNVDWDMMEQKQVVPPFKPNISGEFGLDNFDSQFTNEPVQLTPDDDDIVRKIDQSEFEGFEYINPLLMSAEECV
The settings on record: at 0.1 µM.

Assay [13] deals with T2, Protein kinase C iota type (Homo sapiens). As to conditions: at 1 µM.
Assay [14] has as its target Protein kinase C theta type (Homo sapiens) (UniProt Q04759). The settings on record: at 0.1 µM.
Assay [15] shares this target. As to conditions: at 1 µM.
The target in assay [16] is Protein kinase C beta type (Homo sapiens) (UniProt P05771). As to conditions: at 0.1 µM. This is another data set of the same source.
The target is the same in assay [17]. The settings on record: at 1 µM. The source holds these as a separate data set.
For assay [18], the target named is T3, Serine/threonine-protein kinase D1 (Homo sapiens) (UniProt Q15139).
T3 sequence (whole entry): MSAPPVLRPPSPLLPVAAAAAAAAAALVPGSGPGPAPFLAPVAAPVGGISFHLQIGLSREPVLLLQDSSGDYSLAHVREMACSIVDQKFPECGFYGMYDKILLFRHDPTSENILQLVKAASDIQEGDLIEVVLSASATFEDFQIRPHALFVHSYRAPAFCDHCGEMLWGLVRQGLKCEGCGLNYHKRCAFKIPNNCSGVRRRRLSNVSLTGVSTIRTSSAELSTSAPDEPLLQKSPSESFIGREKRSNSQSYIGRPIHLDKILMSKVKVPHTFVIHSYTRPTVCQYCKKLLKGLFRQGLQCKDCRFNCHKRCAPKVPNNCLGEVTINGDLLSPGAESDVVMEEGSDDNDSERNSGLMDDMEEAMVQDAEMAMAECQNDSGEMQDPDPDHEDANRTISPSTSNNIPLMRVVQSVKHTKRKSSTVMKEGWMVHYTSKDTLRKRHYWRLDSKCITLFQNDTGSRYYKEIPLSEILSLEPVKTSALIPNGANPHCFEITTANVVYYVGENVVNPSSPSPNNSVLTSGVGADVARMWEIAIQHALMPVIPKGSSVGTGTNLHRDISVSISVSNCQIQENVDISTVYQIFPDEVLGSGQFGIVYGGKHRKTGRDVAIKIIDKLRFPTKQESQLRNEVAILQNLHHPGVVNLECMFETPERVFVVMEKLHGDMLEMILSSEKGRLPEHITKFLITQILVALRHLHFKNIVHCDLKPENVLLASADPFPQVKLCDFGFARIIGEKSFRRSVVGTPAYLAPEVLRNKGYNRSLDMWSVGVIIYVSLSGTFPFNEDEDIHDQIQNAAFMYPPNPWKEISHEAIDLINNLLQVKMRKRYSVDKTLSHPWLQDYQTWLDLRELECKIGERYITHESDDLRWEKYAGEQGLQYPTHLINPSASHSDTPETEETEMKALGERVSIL
As to conditions: at 0.1 µM.

Assay [19] addresses T3, Serine/threonine-protein kinase D1 (Homo sapiens). The settings on record: at 1 µM.
Assay [20] has as its target T4, Serine/threonine-protein kinase D2 (Homo sapiens) (UniProt Q9BZL6).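 Further: reported percent inhibition values are means, part of the GSK PKIS kinase panel screen.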
T4 sequence (whole entry): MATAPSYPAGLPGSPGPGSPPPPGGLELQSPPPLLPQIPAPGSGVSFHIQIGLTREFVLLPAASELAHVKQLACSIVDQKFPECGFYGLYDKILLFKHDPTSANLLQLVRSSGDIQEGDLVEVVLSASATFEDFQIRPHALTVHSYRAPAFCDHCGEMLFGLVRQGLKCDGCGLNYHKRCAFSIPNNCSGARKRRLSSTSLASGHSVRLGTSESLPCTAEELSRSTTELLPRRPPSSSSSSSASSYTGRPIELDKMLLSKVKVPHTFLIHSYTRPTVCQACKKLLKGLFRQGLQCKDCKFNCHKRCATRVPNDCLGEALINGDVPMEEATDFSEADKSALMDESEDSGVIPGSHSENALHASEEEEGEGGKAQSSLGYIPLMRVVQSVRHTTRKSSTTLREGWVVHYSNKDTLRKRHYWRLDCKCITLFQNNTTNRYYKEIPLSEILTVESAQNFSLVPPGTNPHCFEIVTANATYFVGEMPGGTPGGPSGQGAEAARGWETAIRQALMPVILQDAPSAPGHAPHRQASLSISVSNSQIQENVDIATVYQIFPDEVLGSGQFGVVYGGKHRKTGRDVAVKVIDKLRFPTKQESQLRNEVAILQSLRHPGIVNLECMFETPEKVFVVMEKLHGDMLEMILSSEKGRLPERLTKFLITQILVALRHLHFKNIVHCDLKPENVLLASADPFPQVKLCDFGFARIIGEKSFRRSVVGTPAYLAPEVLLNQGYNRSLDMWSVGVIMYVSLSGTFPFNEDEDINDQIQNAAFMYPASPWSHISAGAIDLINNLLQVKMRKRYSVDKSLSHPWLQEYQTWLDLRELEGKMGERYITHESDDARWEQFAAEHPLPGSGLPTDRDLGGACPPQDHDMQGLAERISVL
As to conditions: at 0.1 µM.

Sequence of Protein kinase C theta type (Homo sapiens) (Q04759 whole entry, looked up): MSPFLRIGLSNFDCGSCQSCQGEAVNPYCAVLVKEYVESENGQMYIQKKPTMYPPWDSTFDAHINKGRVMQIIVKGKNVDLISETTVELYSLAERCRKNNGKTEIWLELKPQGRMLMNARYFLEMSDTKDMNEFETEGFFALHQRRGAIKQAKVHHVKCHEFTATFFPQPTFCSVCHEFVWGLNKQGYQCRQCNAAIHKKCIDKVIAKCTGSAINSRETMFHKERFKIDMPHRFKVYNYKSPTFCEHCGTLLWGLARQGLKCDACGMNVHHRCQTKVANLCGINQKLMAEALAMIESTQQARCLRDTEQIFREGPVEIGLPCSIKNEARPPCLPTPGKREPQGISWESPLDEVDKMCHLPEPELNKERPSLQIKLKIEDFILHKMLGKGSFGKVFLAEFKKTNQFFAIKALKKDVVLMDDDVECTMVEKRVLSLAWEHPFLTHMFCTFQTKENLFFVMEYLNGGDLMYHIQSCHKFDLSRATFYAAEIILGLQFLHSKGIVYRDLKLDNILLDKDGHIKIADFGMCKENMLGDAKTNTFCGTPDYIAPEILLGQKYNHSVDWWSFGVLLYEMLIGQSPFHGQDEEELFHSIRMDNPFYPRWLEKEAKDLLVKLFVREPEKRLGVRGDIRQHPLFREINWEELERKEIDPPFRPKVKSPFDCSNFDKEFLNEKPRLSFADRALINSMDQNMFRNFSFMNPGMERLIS
Sequence of Protein kinase C beta type (Homo sapiens) (P05771 2-671 limits assumed): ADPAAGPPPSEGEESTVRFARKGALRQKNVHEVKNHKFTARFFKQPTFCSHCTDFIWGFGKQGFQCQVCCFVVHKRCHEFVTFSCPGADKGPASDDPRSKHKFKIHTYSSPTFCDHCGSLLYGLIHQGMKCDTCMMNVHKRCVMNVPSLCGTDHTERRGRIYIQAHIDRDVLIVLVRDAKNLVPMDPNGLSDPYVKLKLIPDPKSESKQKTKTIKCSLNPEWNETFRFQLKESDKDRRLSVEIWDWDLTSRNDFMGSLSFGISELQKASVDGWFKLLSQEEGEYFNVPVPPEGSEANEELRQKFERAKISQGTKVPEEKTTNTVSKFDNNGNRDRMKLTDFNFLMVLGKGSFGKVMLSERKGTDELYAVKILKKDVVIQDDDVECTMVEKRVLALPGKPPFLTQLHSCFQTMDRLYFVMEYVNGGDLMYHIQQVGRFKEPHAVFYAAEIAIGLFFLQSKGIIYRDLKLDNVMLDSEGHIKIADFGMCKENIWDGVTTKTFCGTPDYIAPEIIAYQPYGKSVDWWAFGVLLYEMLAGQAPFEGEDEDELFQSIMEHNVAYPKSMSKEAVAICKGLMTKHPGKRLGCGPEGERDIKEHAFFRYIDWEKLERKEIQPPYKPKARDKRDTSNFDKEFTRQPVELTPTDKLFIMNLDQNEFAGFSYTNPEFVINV
Sequence of Protein kinase C eta type (Homo sapiens) (P24723 whole entry): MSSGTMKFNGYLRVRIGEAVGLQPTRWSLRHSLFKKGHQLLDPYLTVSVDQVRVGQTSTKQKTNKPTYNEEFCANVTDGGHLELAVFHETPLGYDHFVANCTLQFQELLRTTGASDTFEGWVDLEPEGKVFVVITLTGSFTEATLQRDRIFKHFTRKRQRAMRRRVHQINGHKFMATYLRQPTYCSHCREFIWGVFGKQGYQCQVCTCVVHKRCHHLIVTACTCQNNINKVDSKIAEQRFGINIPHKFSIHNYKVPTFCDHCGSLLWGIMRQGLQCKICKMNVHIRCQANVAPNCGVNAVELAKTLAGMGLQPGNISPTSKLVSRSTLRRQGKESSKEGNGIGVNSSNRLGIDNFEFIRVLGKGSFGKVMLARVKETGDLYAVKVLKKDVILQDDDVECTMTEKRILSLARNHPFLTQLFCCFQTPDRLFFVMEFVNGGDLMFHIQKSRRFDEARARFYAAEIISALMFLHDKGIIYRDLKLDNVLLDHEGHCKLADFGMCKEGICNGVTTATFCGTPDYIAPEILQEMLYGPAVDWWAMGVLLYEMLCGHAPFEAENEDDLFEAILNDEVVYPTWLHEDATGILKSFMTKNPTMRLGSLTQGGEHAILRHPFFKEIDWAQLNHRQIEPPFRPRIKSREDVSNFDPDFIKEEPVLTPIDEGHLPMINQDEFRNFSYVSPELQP

Turning to `[O-][S+]1CCN(Cc2ccc(-c3ccc4ncnc(Nc5ccc(OCc6cccc(F)c6)c(Cl)c5)c4c3)o2)CC1`, the inhibition was 4.4% in [1]; 2.27% in assay [2]; 3.13% in assay [3]; 1.17% in assay [4]; 1.29% in assay [5]; -0.91% in assay [6]. Besides, the inhibition in [7] was found to be 1.67%; in assay [8] it was 2.12%; in assay [9], 4.25%; in [10], 3.03%; in [11], 1.04%; in [12], 3.42%. For the same compound, the inhibition in [13] was found to be 2.26%; in assay [14] it was 2.17%; in assay [15] it was 2.74%; in [16] it was 2.05%; in assay [17], 2.51%; in assay [18] it was 5.58%. For the same compound, the inhibition in assay [19] worked out at 10.6%; in assay [20] it was 4.6%.

Regarding `N#Cc1c(NC(=O)c2ccc(F)cc2)sc2c1CCCC2`, the inhibition in [1] was 0.85%; in assay [2] it was 1.5%; in assay [3], 2.64%; in assay [4], 0.43%; in [5], -0.26%; in assay [6] it was -1.4%. Also, the inhibition was 2.12% in assay [7]; 3.5% in assay [8]; 2.09% in assay [9]; 0.54% in [10]; 0.62% in assay [11]; -0.52% in assay [12]. For the same compound, the inhibition in [13] was -1.26%; in [14], 0.53%; in assay [15] it was -0.01%; in assay [16], 1.04%; in assay [17], 0.69%; in [18], 1.57%. Further, the inhibition in assay [19] came to 2.87%; in assay [20], 3.3%.

As for `Nc1nc(-c2ccc(F)cc2)c(-c2ccc3ncccc3n2)s1`, the inhibition in [1] amounted to 3.99%; in assay [2], 1.65%; in [3], 3.75%; in assay [4], 1.13%; in [5], 2.9%; in assay [6] it was 0.21%. Also, the inhibition in assay [7] came out at 3.92%; in [8], 1.76%; in assay [9], 6.71%; in assay [10], 2.26%; in [11], 4.5%; in assay [12], 2.17%. Further, the inhibition came to 1.59% in assay [13]; 1.69% in [14]; 3.74% in assay [15]; 1.11% in assay [16]; 3.48% in assay [17]; 8% in assay [18]. Further, the inhibition in [19] came to 45%; in assay [20], 8.22%.

On to `CC1=C(C(=O)Nc2cc(Cl)c3[nH]ncc3c2)C(c2ccc(C(F)(F)F)cc2)CC(=O)N1` (stereo not given), for which the inhibition stood at 1.84% in assay [1]; 21.8% in assay [2]; 71% in assay [3]; 0.91% in assay [4]; 1.52% in assay [5]; 0.15% in assay [6]. Besides, the inhibition came to 2.02% in [7]; 5.7% in assay [8]; 39.1% in assay [9]; 3.92% in [10]; 3.46% in [11]; 1.43% in assay [12]. Further, the inhibition is 1.11% in assay [13]; 5.67% in assay [14]; 28.3% in assay [15]; 1.98% in [16]; 2.19% in assay [17]; 2.79% in [18]. In addition, the inhibition in assay [19] amounted to 6.51%; in assay [20] it was 3.43%.

Regarding `CCc1nn2ncccc2c1-c1ccnc(NC2CC2)n1`, the inhibition in assay [1] amounted to 1.73%; in assay [2] it was 0.78%; in assay [3], 1.73%; in assay [4], 0.35%; in [5] it was 1.73%; in [6], 1.02%. The inhibition was 2.65% in assay [7]; 0.47% in assay [8]; 0.53% in [9]; 0.95% in assay [10]; 4.3% in assay [11]; 0.47% in assay [12]. Moreover, the inhibition in assay [13] is 0.64%; in assay [14], 0.97%; in assay [15] it was 1.63%; in assay [16], 1.1%; in assay [17] it was 3.32%; in assay [18], 2.35%. Besides, the results for the inhibition in [19] and in assay [20] were 4.56% and 2.36%, respectively.

In the case of `CNC(=O)c1cccc(C#Cc2cncnc2Nc2ccc(OCc3cccc(F)c3)c(Cl)c2)c1`, the inhibition is 1% in assay [1]; 1.13% in assay [2]; 0.28% in [3]; -0.17% in assay [4]; 0.64% in assay [5]; 0.07% in [6]. In addition, the inhibition is 1.77% in assay [7]; 1.23% in [8]; -0.12% in [9]; 0.99% in assay [10]; -1.09% in assay [11]; 0.26% in assay [12]. For the same compound, the inhibition in assay [13] was -0.26%; in [14], 0.09%; in [15], 1.85%; in assay [16], -3.35%; in assay [17], -0.69%; in [18], 0.59%. The inhibition was -0.61% in assay [19] and -0.57% in assay [20].

Turning to `Clc1ccc(-c2nn3ncccc3c2-c2ccnc(Nc3ccccc3)n2)cc1`, the inhibition is 0.53% in assay [1]; 1.67% in [2]; 2.52% in [3]; 1.23% in [4]; -0.09% in assay [5]; 0.65% in assay [6]. Moreover, the inhibition was 1.93% in [7]; -0.59% in [8]; -0.77% in assay [9]; -1.17% in [10]; -1.39% in assay [11]; 0.23% in assay [12]. In addition, the inhibition was 0.46% in [13]; 0.91% in [14]; -0.72% in [15]; -0.06% in [16]; 3.99% in assay [17]; 1.65% in [18]. The inhibition in assay [19] came out at 2.76%; in [20] it was 1.23%.

For orientation: inhibition means the change of the read-out against control, counted positive when it falls.
